Source: the supplement of paper PMC10811239

tested on: LEGO organoid PTCC (PTEN-/-; TP53-/-; CDKN2A-/-; CDKN2B-/-); assay: bioluminescence (viable cell) signal fold change after vs before treatment, normalised to DMSO (ratio); higher = more tumour cell growth / less inhibition; settings: 10 µM; treatment time 6 days
Procedure: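 Luc2-labelled iPSC-derived glioblastoma-like organoids (LEGOs, genotypes PT = PTEN-/-;TP53-/-, PTCC = plus CDKN2A/B-/-, PTN = plus NF1-/-) were treated with 10 uM drug for 6 days (applied every other day) at 37 C. Bioluminescence imaging was done before treatment and 2 days after the last dose. BLI signals were normalised to the DMSO control on the same day and then to the pre-treatment signal (N=3).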

Row | SMILES | bioluminescence
1 | COC(=O)C1=C(C)NC(C)=C(C(=O)OCCN(C)Cc2ccccc2)C1c1cccc([N+](=O)[O-])c1.Cl (configuration not stated) [Nicardipine hydrochloride] | 1.19
2 | Cl.OC[C@H]1NC[C@H](O)[C@@H](O)[C@H]1O [Migalastat hydrochloride] | 0.51
3 | CC(C(=O)O)c1ccc(-c2ccccc2)c(F)c1 (configuration not stated) [Flurbiprofen] | 0.856
4 | Nc1cccc2c1CN(C1CCC(=O)NC1=O)C2=O (configuration not stated) [Lenalidomide] | 4.82
5 | CN(C)CC(c1ccc(O)cc1)C1(O)CCCCC1.O=C(O)CCC(=O)O (configuration not stated) [Desvenlafaxine succinate hydrate] | 0.582
6 | CCCN(CCc1cccs1)[C@H]1CCc2c(O)cccc2C1 [Rotigotine] | 2.02
7 | CCN(CC)C(=O)[C@]1(c2ccccc2)C[C@@H]1CN.Cl [Milnacipran hydrochloride] | 1.02
8 | CCCN(CCC)S(=O)(=O)c1ccc(C(=O)O)cc1 [Probenecid] | 1.41
9 | CN(C)CCc1c[nH]c2ccc(CS(=O)(=O)N3CCCC3)cc12.O=C(O)CC(O)C(=O)O [Almotriptan Malate] | 0.868
10 | C[C@@H]1COCCN1c1cc(C2([S@](C)(=N)=O)CC2)nc(-c2ccnc3[nH]ccc23)n1 [Ceralasertib] | 1.4
11 | C[C@@](Cc1ccc(O)c(O)c1)(NN)C(=O)O.O [Carbidopa Hydrate] | 0.96
12 | COC(c1ccccc1)(c1ccccc1)[C@H](Oc1nc(C)cc(C)n1)C(=O)O [Ambrisentan] | 1.39
